PubChem BioAssay AID684 (PCMD, 2007)
About 95 (0.2%) of roughly 62,000 compounds were called active. The list comes from a sample in which actives are over-represented; it also holds similar structures and randomly drawn compounds. Values without a mark were called inactive. Cut-off read from the data, not from the text of the source: active = inhibition above about 20% (passing the limit was not always enough); inactive = the rest. Where a SMILES comes first, the peptide text is derived from it. [ ]: non-standard residue; d: D form. ξ: configuration not given here. ξV = CC(C)C(N)C(=O)O

Biological target: Coagulation factor XII (Homo sapiens) (UniProt P00748)
Assay: blockers of FXIIa protease activity – biochemical, pooled compound mixtures, fluorogenic substrate, primary screen (AID 684);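 note: 0% = enzyme without compound and 100% = no enzyme blank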
Details: purified FXIIa, at 5 µM, hits give high values

Sequence of Coagulation factor XII (Homo sapiens) (P00748 20-372 limits assumed): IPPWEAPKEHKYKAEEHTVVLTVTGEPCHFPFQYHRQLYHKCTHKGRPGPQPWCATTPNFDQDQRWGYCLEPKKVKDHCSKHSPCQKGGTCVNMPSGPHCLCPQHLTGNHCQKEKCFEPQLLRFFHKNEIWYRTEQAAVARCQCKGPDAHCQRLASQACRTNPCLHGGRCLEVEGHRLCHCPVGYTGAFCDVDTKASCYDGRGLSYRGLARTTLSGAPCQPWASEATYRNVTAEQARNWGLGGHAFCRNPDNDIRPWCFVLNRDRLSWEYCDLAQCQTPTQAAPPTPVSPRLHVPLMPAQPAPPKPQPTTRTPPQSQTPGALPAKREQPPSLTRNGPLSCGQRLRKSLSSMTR
Sequence of Coagulation factor XII (Homo sapiens) (P00748 373-615 limits assumed): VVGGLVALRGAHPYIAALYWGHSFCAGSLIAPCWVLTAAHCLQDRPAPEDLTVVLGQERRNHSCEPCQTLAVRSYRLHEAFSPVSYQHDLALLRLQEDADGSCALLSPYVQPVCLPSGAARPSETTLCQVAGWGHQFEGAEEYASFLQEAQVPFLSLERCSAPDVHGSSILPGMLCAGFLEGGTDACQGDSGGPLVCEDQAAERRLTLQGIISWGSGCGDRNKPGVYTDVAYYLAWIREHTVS

Point of comparison: `N#Cc1ccc(CSc2nnc(-c3ccccn3)n2-c2ccc(Cl)cc2)cc1`, inhibition -14.6%. Against it:
- O=C(CN1CCOCC1)Nc1cc(Cl)ccc1Cl — higher, 17.8%
- CCCN1C(=O)C(NS(=O)(=O)c2ccc(N)cc2)(C(F)(F)F)C(C(=O)OC)=C1C (configuration not stated) — higher, 4.13%
- CC1CCCCC1NC(=O)CSc1nnc(N)s1 (configuration not stated) — higher, 4.21%
- CCOC(=O)Cc1c(C)nc2c(C#N)c(C)nn2c1C — lower, -16%
- CCOC(=O)N1CCN(CC(=O)c2c(C)[nH]c3ccccc23)CC1 — higher, 8.99%
- CCC(C(=O)Nc1ncccn1)(C(F)(F)F)C(F)(F)F — higher, 9.39%
- Cc1ccc(-n2ncc3c2ncn2nc(-c4ccco4)nc32)c(C)c1 — higher, 0.945%
- Cc1ccc(-n2ncc3c(N4CCN(c5ccc(F)cc5)CC4)ncnc32)c(C)c1 — higher, 2.92%
- CC(=O)NS(=O)(=O)c1ccccc1 — higher, 7.57%
- Cc1ccc(-c2nn(-c3ccccc3)cc2CN(Cc2ccccc2)C(=O)CCC(=O)O)o1 — higher, 1.27%
- COc1ccc(CC(NC(C)=O)C(=O)NC2CCN(C(=O)Nc3ccc(C#N)cc3)CC2)cc1OC (configuration not stated) — lower, -19%
- c1nnc2c3c4c(sc3ncn12)CCC4 — lower, -20.4%
- Cc1ccc2cccc(O)c2[n+]1[O-] — higher, 6.81%
- CCCn1c(SCC(N)=O)nnc1C(C)C — higher, -14.3%
- COc1ccccc1N1CCN(C(=O)c2c(-c3c(Cl)cccc3Cl)noc2C)CC1 — lower, -18.6%
- CCCn1nnc2sc3c(c2c1=O)CCC(C)C3 (configuration not stated) — higher, 1.96%
- Cc1ccnc(SCCn2c(N(C)Cc3ccccc3)nc3c2c(=O)n(C)c(=O)n3C)n1 — higher, 5.5%
- Cc1ccc(S(=O)(=O)C2(S(=O)(=O)c3ccc(C)cc3)CCCC2)cc1 — higher, 5.75%
- CCCOC(=O)c1[nH]c2c(c1C)C(=O)CC(c1cc(OC)c(OC)c(OC)c1)C2 (configuration not stated) — higher, 3.98%
- O=C(c1ccc(-n2cnnn2)cc1)N1CCN(C(c2ccccc2)c2ccccc2)CC1 — higher, 1.76%
- c1c2c(cc3sc(N4CCCCC4)nc13)OCCO2 — higher, -2.49%
- CC(=O)Oc1ccc(C)cc1N1C(=O)c2ccc(C(=O)O)cc2C1=O — higher, 9.34%
- N#Cc1ccc(OCCN2C(=O)NC3(CCSC3)C2=O)cc1 (configuration not stated) — higher, 18.5%
- COc1ccc(C2/C(=C(/O)c3ccccc3)C(=O)C(=O)N2c2ncccn2)cc1OC (configuration not stated) — higher, 2.12%
- Cc1c(NC(=O)c2coc(=O)c(Br)c2)c(=O)n(-c2ccccc2)n1C — higher, -0.015%
- CCOC(=O)N1CCN(C(=O)Cc2ccc(-n3c(=S)[nH]c4ccccc4c3=O)cc2)CC1 — higher, 7.08%
- COc1cccc(Nc2nnc(SCC(=O)N3CC(C)OC(C)C3)s2)c1 (configuration not stated) — higher, -0.74%
- CCOc1ccc2[nH]c(=O)c(CN(CCCO)C(C)=O)cc2c1 — higher, -3.55%
- Cn1c(=O)c2[nH]c(NCC3CCCO3)nc2n(-c2ccccc2)c1=O (configuration not stated) — lower, -14.8%
- CC(C)CCNc1nc(N2CCCC2)c2c(c1C#N)CCN(C)C2 — lower, -51.8%
- CCN(CC)P(=O)(C(NC(=O)OC)C(F)(F)C(F)(F)C(F)(F)C(F)F)N(CC)CC (configuration not stated) — higher, 0.97%
- CCCC(C)n1[nH]c(=O)c2c(C)cc(C)nc21 (configuration not stated) — higher, 3.26%
- N#CC(C(=O)c1ccc(S(=O)(=O)N2CCCCCC2)cc1)c1nc2ccccc2[nH]1 (configuration not stated) — higher, -9.55%
- OCCNCCCCOc1ccccc1F — higher, -11.6%
- CCOc1ccc(CCNC(=O)C2CCN(c3ccc(N4CCOCC4)nn3)CC2)cc1OCC — lower, -15.4%
- Cc1nc2ccc(NC(=O)N3CCC(c4ccccc4)C3)cc2nc1C (configuration not stated) — lower, -16.9%
- CC(=O)NCC(=O)N(C)C(C(=O)Nc1ccc2c(c1)OCCO2)c1ccccc1 (configuration not stated) — higher, 16.7%
- COc1cccc(N(CC(=O)Nc2cccc(N(C)S(C)(=O)=O)c2)S(C)(=O)=O)c1 — higher, -3.08%
- COc1ccc(NC(=O)CN(C)S(=O)(=O)c2ccccc2)cc1OC — higher, 19.2%
- Cc1ccc(S(=O)(=O)c2c(N)n(C)c3nc4ccccc4nc23)cc1 — higher, -4.52%
- N#CCCN1CCN(S(=O)(=O)c2ccc(S(=O)(=O)NC3CCCCC3)cc2)CC1 — higher, 4.97%
- O=C(CCS(=O)(=O)c1ccccc1)Nc1nc2c(s1)CCCC2 — higher, 24.1%
- COc1ccc(C(=O)c2oc3ccc(Br)cc3c2NC(C)=O)cc1 — higher, 1.19%
- C/C(=C\C(=O)c1ccccc1)Nc1cccc(O)c1 — higher, 2.12%
- COC(=O)c1cc(C(=O)OC)cc(N2C(=O)CC(N3CCN(c4ccccc4)CC3)C2=O)c1 (configuration not stated) — higher, 7.93%
- CCn1cc(C(=O)NCC2COc3ccccc3O2)c2cc(OC)c(OC)cc2c1=O (configuration not stated) — higher, 3.64%
- COc1ccccc1NC(=O)c1ccc(C)s1 — higher, -2.31%
- CC(=O)Nc1ccc(S(=O)(=O)N2CCC(N(C)CCC(C)C)CC2)cc1 — higher, -1.44%
- C=CCNC(=O)CSc1nc2sc(C)c(C)c2c(=O)[nH]1 — higher, 7.21%
- COc1ccc(N2CC(C)Cn3c2nc2c3c(=O)n(Cc3ccccc3F)c(=O)n2C)c(OC)c1 (configuration not stated) — higher, 10.8%
- Cn1nnc(NC(=O)CSc2ncn[nH]2)n1 — higher, 4.66%
- O=C1Nc2ccccc2C12Nc1ccccc1S2 (configuration not stated) — higher, -1.23%
- C=CCn1c(COc2ccccc2F)nnc1SCC(=O)N1CC(=O)Nc2ccccc21 — higher, 1.16%
- COc1ccc(C2C3=C(CC(C)(C)CC3=O)Oc3ncn4nc(-c5cccnc5)nc4c32)cc1OC (configuration not stated) — higher, 10.1%
- C=CCNC(=O)CCCC(=O)NCC=C — higher, 0.65%
- COc1ccc2c3c(c(=O)oc2c1OCC(=O)C(C)(C)C)CCCC3 — higher, 12.2%
- COc1ccc(N2C(=O)C3CCCN3C2c2cc(OC)c(OC)cc2OC)cc1 (configuration not stated) — lower, -16.1%
- CC(=O)NC(C(=O)NCC(N)=O)C(C)C (configuration not stated) (Ac-[ξV]-Gly-NH2) — higher, 1.26%
- Cc1nn(-c2ccccc2)c(CC(C)(C)C(=O)O)c1C(=O)O — higher, -11.5%
- Cc1cccc(NC(=O)CSc2nnc(NC(=O)CN3CCOCC3)s2)c1 — higher, 0.94%
- CCOC(=O)N1CCC(NC(=O)c2cnn3ccccc23)CC1 — higher, 2.9%
- CCOc1ccc(CCNC(=O)C(CC)n2nc(C)n3c(cc4sccc43)c2=O)cc1OCC (configuration not stated) — higher, 8.5%
- CCOC(=O)N1CCN(S(=O)(=O)c2cc(Br)cc3c2N(C(=O)C2CC2)CC3)CC1 — higher, 2.7%
- CC(=O)Nc1ccc(S(=O)(=O)Nc2nc3n(n2)C(c2ccccc2)CC(=O)N3)cc1 (configuration not stated) — lower, -18.2%
- COc1ccc(-n2ncc3c(N4CCCc5ccccc54)ncnc32)cc1 — lower, -15%
- COCC(C)N=CC1=C(O)CC(C)(C)CC1=O (configuration not stated) — higher, 3.32%
- CC(=O)Cc1nsc(NC(=O)c2csc3c2CCCC3)n1 — lower, -19%
- CCOc1ccc(NC(=O)N(CCC(C)C)C(C)c2ccco2)cc1 (configuration not stated) — higher, 29.7%
- CCCNC(=O)C1CC(=O)N(c2ccc(OCC(=O)Nc3cccc(C)c3C)cc2)C1 (configuration not stated) — higher, 4.39%
- CCOC(=O)CCC(=O)OCC(=O)NC(C)C1CC2CCC1C2 (configuration not stated) — higher, 20.1%
- COCCNC(=O)CSc1nc2c(n1-c1ccccc1)CCCC2 — higher, 1.41%
- CCC1CCCCN1CCNS(=O)(=O)c1ccc2c(c1)CCN2C(C)=O (configuration not stated) — lower, -15.6%
- CCc1nnc(NS(=O)(=O)c2ccc(NS(=O)(=O)c3ccccc3)cc2)s1 — higher, -2.69%
- CC(=O)Oc1ccc2c(C)c(CC(C)O)c(=O)oc2c1 (configuration not stated) — higher, 9.88%

With `Cc1ccc(-n2ncc3c(=O)[nH]cnc32)c(C)c1` the inhibition was 20.5% (active).
In the case of `COc1cccc(NC(=O)CN(C)S(=O)(=O)c2ccc(C)cc2)c1`, the inhibition is reported as 23% (active).
